Test results from PubChem BioAssay (Tox21).
Several values for one entry are separate records, joined by “and”; a condition that tells them apart may be missing. Equal entries are not always repeated. Inconclusive results are not listed. Some compounds were tested as several samples or in several runs, with calls that do not always agree. Activity calls are given as the source filed them. Unless noted, calls come from the whole dose curve; as a rule, active = well fitted curve in the direction sought with a large enough effect in the repeat runs; inconclusive = weak or mixed curves; inactive = no such curve, though single readings can be large; an effect the other way counts as inactive or inconclusive.

Key:
[1] = qHTS assay to test for compound auto fluorescence at 535 nm (green) in HEK293 cells (AID 720680)
[2] = qHTS assay to test for compound auto fluorescence at 460 nm (blue) in HEK293 cell free culture (AID 720681)
Procedure, shortened: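 Blue fluorescence (Ex 405/Em 460 nm, triamterene-equivalent) was read immediately after pin transfer of compound or DMSO into medium (DMEM, 10% FBS) without cells.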

[3] = qHTS assay to test for compound auto fluorescence at 535 nm (green) in HEK293 cell free culture (AID 720682)
Procedure, shortened: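 Green-channel intensity (Ex/Em 485/535 nm) was recorded from compound-treated wells containing only DMEM with 10% FBS. Fluorescein provided the equivalency standard.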

[4] = qHTS assay to test for compound auto fluorescence at 590 nm (red) in HEK293 cell free culture (AID 720683)
Procedure, shortened: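 Red-channel autofluorescence of compounds in culture medium (DMEM, 10% FBS), no cells, measured at 540/590 nm. Rose Bengal sodium is the reference fluorophore for equivalence.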

[5] = qHTS assay to test for compound auto fluorescence at 460 nm (blue) in HepG2 cell free culture (AID 720685)
Procedure, shortened: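 Cell-free plates of MEM plus 10% FBS received 23 nL compound or DMSO vehicle; blue-channel (405/460 nm) intensity scored against triamterene as reference fluorophore.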

[6] = qHTS assay to test for compound auto fluorescence at 535 nm (green) in HepG2 cell free culture (AID 720686)
[7] = qHTS assay to test for compound auto fluorescence at 460 nm (blue) in HepG2 cells (AID 720687)
Procedure, shortened: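 Blue-channel autofluorescence (Ex/Em 405/460 nm, triamterene-equivalent) was measured after 1 hr compound exposure at 37 C, 5% CO2. Cells were HepG2, plated overnight at 37 C in MEM plus 10% FBS.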

[8] = molecular target: Glucocorticoid receptor (Homo sapiens) (UniProt P04150); assay: qHTS assay to identify small molecule agonists of the glucocorticoid receptor (GR) signaling pathway (AID 720691; active = well fitted activation curve with a large enough effect in the signal ratio in the repeat runs, not every such curve was filed as active; the % refers to the signal ratio)
Sequence of Glucocorticoid receptor (Homo sapiens) (P04150 whole entry, looked up): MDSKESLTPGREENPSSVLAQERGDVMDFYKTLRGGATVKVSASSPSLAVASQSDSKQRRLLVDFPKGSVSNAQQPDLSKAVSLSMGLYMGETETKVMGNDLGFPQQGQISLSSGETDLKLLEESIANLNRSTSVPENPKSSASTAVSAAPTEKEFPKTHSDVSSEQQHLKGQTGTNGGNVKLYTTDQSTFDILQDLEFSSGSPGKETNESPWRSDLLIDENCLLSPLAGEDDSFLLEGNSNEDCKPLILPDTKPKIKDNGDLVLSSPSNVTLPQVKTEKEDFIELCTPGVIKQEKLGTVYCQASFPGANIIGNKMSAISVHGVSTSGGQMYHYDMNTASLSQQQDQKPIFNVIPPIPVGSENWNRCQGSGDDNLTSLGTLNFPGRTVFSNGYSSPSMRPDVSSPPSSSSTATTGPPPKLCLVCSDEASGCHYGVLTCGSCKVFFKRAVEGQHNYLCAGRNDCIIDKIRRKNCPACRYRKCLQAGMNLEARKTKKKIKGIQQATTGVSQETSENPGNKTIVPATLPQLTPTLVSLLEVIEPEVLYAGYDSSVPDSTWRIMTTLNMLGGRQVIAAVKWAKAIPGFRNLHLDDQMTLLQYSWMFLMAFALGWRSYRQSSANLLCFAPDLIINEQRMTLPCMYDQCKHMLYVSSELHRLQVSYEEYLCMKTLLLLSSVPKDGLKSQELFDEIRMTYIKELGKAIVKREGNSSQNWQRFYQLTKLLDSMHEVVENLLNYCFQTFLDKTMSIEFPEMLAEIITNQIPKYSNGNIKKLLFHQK
Procedure, shortened: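 Agonist-mode qHTS in HeLa cells stably expressing a glucocorticoid-response-element beta-lactamase reporter. Fluorescence intensity read with FRET substrate (2 h, room temperature) after 18 h compound treatment at 37 C.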

[9] = molecular target: Glucocorticoid receptor (Homo sapiens) (UniProt P04150); assay: qHTS assay to identify small molecule antagonists of the glucocorticoid receptor (GR) signaling pathway (AID 720692; active = well fitted inhibition curve with a large enough effect in the signal ratio in the repeat runs, not every such curve was filed as active; the % refers to the signal ratio; note: potency is the fitted concentration of half-maximal effect)
Procedure, shortened: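 Inhibition of dexamethasone-driven (5 nM final) beta-lactamase expression was measured in GRE-reporter HeLa cells over 18 h at 37C. Fluorescence was read after 2 h with the B/G FRET substrate at room temperature.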

[10] = qHTS assay to identify small molecule antagonists of the glucocorticoid receptor (GR) signaling pathway - cell viability counter screen (AID 720693); note: nearly all actives have a fitted effect of over 55% in size
[11] = qHTS assay for identifying genotoxic compounds that show differential cytotoxicity against isogenic chicken DT40 cell lines with known DNA damage response pathways - wild type cell line (AID 743012); note: nearly all actives have a fitted effect of over 60% in size; note: potency is the fitted concentration of half-maximal effect
Procedure, shortened: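 Viability by ATP luminescence (CellTiter-Glo, 30 min RT) after 40 h compound treatment at 37 C/5% CO2, using 300 parental DNA repair-proficient DT40 cells per well.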

[12] = qHTS assay for identifying genotoxic compounds that show differential cytotoxicity against isogenic chicken DT40 cell lines with known DNA damage response pathways - Rev3 mutant cell line (AID 743014); note: nearly all actives have a fitted effect of over 55% in size; note: potency is the fitted concentration of half-maximal effect
[13] = qHTS assay for identifying genotoxic compounds that show differential cytotoxicity against isogenic chicken DT40 cell lines with known DNA damage response pathways - Rad54/Ku70 mutant cell line (AID 743015); note: nearly all actives have a fitted effect of over 60% in size; note: potency is the fitted concentration of half-maximal effect
[14] = qHTS assay to identify small molecule antagonists of the androgen receptor (AR) signaling pathway using the MDA cell line - cell viability counter screen (AID 743041; note: nearly all actives have a fitted effect of over 45% in size)
Procedure, shortened: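 Viability read by CellTiter-Fluor fluorescence in the same wells as the antagonist screen, added after 15.5 h of a 16 h, 37C exposure. Human breast carcinoma MDA-kb2 AR-luc cells, compounds co-dosed with agonist R1881.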

[15] = qHTS assay to identify small molecule antagonists of the thyroid receptor (TR) signaling pathway - cell viability counter screen (AID 743064); note: nearly all actives have a fitted effect of over 50% in size; note: potency is the fitted concentration of half-maximal effect
Procedure, shortened: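 In rat pituitary GH3.TRE-Luc reporter cells co-exposed to compound and 1 nM T3 for 23.5 h, cytotoxicity was assessed with CellTiter-Fluor in the same wells, read by fluorescence.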

[16] = qHTS assay to identify small molecule antagonists of the thyroid receptor (TR) signaling pathway (AID 743065); note: nearly all actives have a fitted effect of over 55% in size; note: potency is the fitted concentration of half-maximal effect
Procedure, shortened: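 Antagonism measured as loss of luciferase signal in GH3 cells stably carrying a TRE-luciferase reporter, co-treated with compound and T3 (1 nM final) for 23.5 h at 37 C. Viability was read in the same well by CellTiter-Fluor.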

[17] = qHTS assay to test for compound auto fluorescence at 590 nm (red) in HepG2 cell free culture (AID 720684)
Procedure, shortened: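 Cell-free; medium MEM + 10% FBS; compound or DMSO added by pintool; read Ex 540/Em 590 nm; Rose Bengal sodium as red reference fluorophore.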

[18] = qHTS assay to identify small molecule antagonists of the androgen receptor (AR) signaling pathway - cell viability counter screen (AID 743033; note: nearly all actives have a fitted effect of over 45% in size)
[19] = molecular target: Androgen receptor (Homo sapiens) (UniProt P10275); assay: qHTS assay to identify small molecule agonists of the androgen receptor (AR) signaling pathway (AID 743036; active = well fitted activation curve with a large enough effect in the signal ratio in the repeat runs, with a control signal flat, not every such curve was filed as active; the % refers to the signal ratio)
Sequence of Androgen receptor (Homo sapiens) (P10275 whole entry, looked up): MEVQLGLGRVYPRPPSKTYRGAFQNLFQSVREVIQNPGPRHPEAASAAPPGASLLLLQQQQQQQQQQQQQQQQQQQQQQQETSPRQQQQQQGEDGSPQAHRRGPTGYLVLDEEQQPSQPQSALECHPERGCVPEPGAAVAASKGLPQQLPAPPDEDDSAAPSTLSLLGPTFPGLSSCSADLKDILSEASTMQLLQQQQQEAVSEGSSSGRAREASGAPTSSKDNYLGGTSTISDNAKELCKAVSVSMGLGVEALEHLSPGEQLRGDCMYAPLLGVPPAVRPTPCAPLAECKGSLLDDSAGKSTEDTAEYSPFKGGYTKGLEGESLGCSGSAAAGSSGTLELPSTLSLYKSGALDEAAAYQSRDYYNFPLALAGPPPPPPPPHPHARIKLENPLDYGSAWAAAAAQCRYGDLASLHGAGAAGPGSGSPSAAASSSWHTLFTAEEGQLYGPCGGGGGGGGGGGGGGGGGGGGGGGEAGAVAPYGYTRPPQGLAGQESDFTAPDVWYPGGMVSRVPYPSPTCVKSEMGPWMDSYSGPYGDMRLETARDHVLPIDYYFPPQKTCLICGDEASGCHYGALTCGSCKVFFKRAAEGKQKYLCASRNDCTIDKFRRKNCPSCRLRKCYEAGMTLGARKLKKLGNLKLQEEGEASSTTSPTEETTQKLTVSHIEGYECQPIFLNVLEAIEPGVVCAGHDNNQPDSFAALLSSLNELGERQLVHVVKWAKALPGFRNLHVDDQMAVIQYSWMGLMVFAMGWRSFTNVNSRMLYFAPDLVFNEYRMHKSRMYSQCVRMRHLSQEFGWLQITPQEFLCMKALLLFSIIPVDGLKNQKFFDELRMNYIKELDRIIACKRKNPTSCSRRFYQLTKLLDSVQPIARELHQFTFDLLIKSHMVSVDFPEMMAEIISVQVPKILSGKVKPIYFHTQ
Procedure, shortened: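 Cell-based FRET reporter assay: HEK293 line with a UAS-beta-lactamase construct, compounds added in DMSO, 16 h exposure at 37C, then 2 h substrate step at room temperature and fluorescence intensity read.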

[20] = molecular target: Androgen receptor (Homo sapiens) (UniProt P10275); assay: qHTS assay to identify small molecule agonists of the androgen receptor (AR) signaling pathway using the MDA cell line (AID 743040; note: nearly all actives have a fitted effect of over 20% in size)
Procedure, shortened: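 Luciferase agonist assay: 16 h compound exposure at 37C without CO2 in MDA-kb2 AR-luc cells, whose MMTV promoter responds to both AR and GR. Luminescence measured after 30 min room-temperature incubation with ONE-Glo.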
% is set by controls: 0 for no effect and ±100 for the full control effect.

CN(C)CCCOc1nn(Cc2ccccc2)c2ccccc12
active: Potency [11] 12.7 µM | Potency [12] 12.7 µM | Potency [13] 11.4 µM | Potency [15] 8.04 µM | Potency [16] 9.02 µM
inactive: fluorescence, % of fluorescein [1] 0.0226% [at 18.6 µM] | fluorescence, % of fluorescent control [2] -0.101% [at 18.6 µM] | activity change [3] -0.0035% [at 18.6 µM] | fluorescence, % of fluorescent control [4] 0.117% [at 18.6 µM] | fluorescence, % of fluorescent control [5] -0.0147% [at 18.6 µM] | fluorescence, % of fluorescein control [6] 0.0194% [at 18.6 µM] | fluorescence, % of fluorescent control [7] -0.0064% [at 18.6 µM] | Potency [8] | Potency [9] | Potency [10] | Potency [14]

NC[C@H]1O[C@H](O[C@H]2[C@H](O)[C@@H](O[C@H]3O[C@H](CO)[C@@H](O)[C@H](N)[C@H]3O)[C@H](N)C[C@@H]2N)[C@H](O)[C@@H](O)[C@@H]1O
inactive and 1.89 µM (active): Potency [13] | Potency [15]
inactive: fluorescence, % of fluorescein [1] -0.0192% [at 18.6 µM] and 0.0982% [at 3.72 µM] | fluorescence, % of fluorescent control [2] 0.0354% [at 18.6 µM] and -0.129% [at 3.72 µM] | fluorescence, % of fluorescent control [4] 0.0769% [at 18.6 µM] and -0.256% [at 3.72 µM] | fluorescence, % of Rose Bengal [17] -0.276% [at 18.6 µM] and 0.0159% [at 3.72 µM] | fluorescence, % of fluorescent control [5] -0.077% [at 18.6 µM] and 0.036% [at 3.72 µM] | fluorescence, % of fluorescein control [6] -0.0088% [at 18.6 µM] and 0.0013% [at 3.72 µM] | fluorescence, % of fluorescent control [7] 0.0301% [at 18.6 µM] and -0.0315% [at 3.72 µM] | Potency [8] | Potency [9] | Potency [10] | Potency [11] | Potency [12] | Potency [18] | Potency [14]

CN(C)C/C=C(/c1ccc(Br)cc1)c1cccnc1
inactive: outcome [1] | Potency [2] | outcome [3] | outcome [4] | Potency [5] | outcome [6] | Potency [7] | Potency [8] | Potency [9] | Potency [10] | Potency [18] | Potency [14]
active: Potency [11] 29.8 µM | Potency [15] 10.6 µM

CC(=O)SCc1ccco1
inactive: outcome [1] | Potency [2] | outcome [3] | outcome [4] | Potency [5] | outcome [6] | Potency [7] | Potency [8] | Potency [9] | Potency [10] | Potency [11] | Potency [12] | Potency [13] | Potency [18] | outcome [19] | Potency [20] | Potency [14] | Potency [15] | Potency [16]

CCOc1nc2cccc(C(=O)O)c2n1Cc1ccc(-c2ccccc2-c2nn[nH]n2)cc1
inactive: outcome [1] | Potency [2] | outcome [3] | outcome [4] | Potency [5] | outcome [6] | Potency [7] | Potency [12] | Potency [18] | outcome [19] | Potency [20]
active: Potency [13] 29.8 µM | Potency [15] 29.8 µM | Potency [16] 29.8 µM

C=CC(=O)OCC(C)OCC(C)OCC(C)OC(=O)C=C (configuration not stated)
inactive: outcome [1] | Potency [2] | outcome [3] | outcome [4] | Potency [5] | outcome [6] | Potency [7] | Potency [8] | Potency [14]
active: Potency [9] 43.6 µM | Potency [11] 15.4 µM | Potency [12] 19.3 µM | Potency [13] 17.2 µM | Potency [15] 38.6 µM

CCOC(=S)SSC(=S)OCC
inactive: outcome [1] | Potency [2] | outcome [3] | outcome [4] | Potency [5] | outcome [6] | Potency [7] | Potency [8] | Potency [9] | Potency [10] | Potency [11] | Potency [12] | Potency [13] | Potency [18] | Potency [14] | Potency [15] | Potency [16]

CC(=O)N(O)CCCCCNC(=O)CCC(=O)N(O)CCCCCNC(=O)CCC(=O)N(O)CCCCCN
inactive: fluorescence, % of fluorescein [1] 0.127% [at 18.6 µM] | fluorescence, % of fluorescent control [2] 0.0573% [at 18.6 µM] | activity change [3] 0.033% [at 18.6 µM] | fluorescence, % of fluorescent control [4] -0.0386% [at 18.6 µM] | fluorescence, % of fluorescent control [5] 0.0393% [at 18.6 µM] | fluorescence, % of fluorescein control [6] 0.169% [at 18.6 µM] | fluorescence, % of fluorescent control [7] 0.041% [at 18.6 µM] | Potency [8] | Potency [9] | Potency [10] | Potency [12] | Potency [13] | outcome [19] | Potency [20] | Potency [14] | Potency [15] | Potency [16]
